Screening results as filed in PubChem BioAssay.
This is a sample that favours compounds with a hit; in the whole collection about 12% have one here.
NS1 inh: qHTS Assay for Inhibitors of Influenza NS1 Protein Function; Potency, µM (titrated, usually from 46.1 µM); actives 0.4% (n = 270,000); AID 2326, 2010; calls by dose curve; note: actives are rising curves; nearly all actives have a fitted effect of over 50% in size
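A cell-based growth assay was used: compounds that relieve NS1-induced slow growth of budding yeast raise OD600. Assay medium was yeast nitrogen base with ammonium sulphate and -URA supplement, pH 6.0, with 2% galactose.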
Pf growth 96h: Primary qHTS for delayed death inhibitors of the malarial parasite plastid, 96 hour incubation; P. falciparum luciferase reporter growth, 96 h; Potency, µM (series often up to 28.7 µM), actives largely listed as inhibitors; actives 6.9% (n = 320,000); AID 504834, 2011
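Delayed-death screen, second-generation endpoint: infected erythrocytes, 2% hematocrit, 0.05% parasitemia final; 96 hours at 37 C, 5% CO2; luciferase detection reagent; luminescence decrease equals reduced growth.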
AMA1-RON2 inh: qHTS for Inhibitors of AMA1-RON; Towards Development of Antimalarial Drug Lead: Primary Screen; AlphaScreen AMA1-biotinylated RON2 peptide binding; Potency, µM (series often up to 58.2 µM), actives largely listed as inhibitors; actives 0.2% (n = 360,000); AID 720542, 2013; note: nearly all actives have a fitted effect of over 45% in size
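AMA1 (3D7) with his tag at 25 nM final met compounds first, then biotinylated RON2 peptide at 25 nM; detection used donor plus acceptor beads, 10 µg/mL apiece, read by AlphaScreen after 30 min at room temperature.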
SARS PLpro yeast: qHTS of Yeast-based Assay for SARS-CoV PLP; S. cerevisiae expressing SARS-CoV PLpro, growth rescue; Potency, µM (series often up to 32.9 µM), most hits filed as activators; actives 0.19% (n = 330,000); AID 485353, 2010; calls by dose curve; note: nearly all actives have a fitted effect of over 55% in size
Pf growth 48h: Primary qHTS for delayed death inhibitors of the malarial parasite plastid, 48 hour incubation; P. falciparum luciferase growth in erythrocytes, 48 h; Potency, µM (top dose mostly 28.7 µM), most hits filed as inhibitors; actives 5.9% (n = 310,000)
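Firefly luciferase activity from engineered P. falciparum reports growth; inhibitors lower the luminescent signal. Cultures contained 2% hematocrit erythrocytes at 0.1% final parasitemia.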
HCV inh: qHTS Assay for Inhibitors of Hepatitis C Virus (HCV). Huh7.5.1 HCVcc-Cre infection, luciferase reporter, 44 h. Potency, µM (series often up to 41.8 µM), most hits filed as inhibitors. actives 3.4% (n = 340,000)
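Infectious HCV cell culture screen: compound-treated cells (1,000/well, pre-plated 4 h) are infected with HCVcc-Cre at roughly 0.5 moi and grown 44 h. Infection is quantified by luciferase signal after 15 min substrate incubation at room temperature.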
Each line names hits and unclear results; the compound was inactive in the other large screens. Unless noted, calls come from the whole dose curve; as a rule, active = well fitted curve in the direction sought with a large enough effect; inconclusive = small, poorly fitted or top-dose-only effect, or another doubt; inactive = no such curve, though single readings can be large; an effect the other way counts as inactive or inconclusive.

COc1cccc(OC)c1OCCCN1CCC(Cc2ccccc2)CC1	Pf growth 96h inconclusive, Pf growth 48h inconclusive, HCV inh 11.2µM
c1ccc(-c2nc(CSc3nnnn3-c3ccccc3)cs2)cc1	none
CCN(CC)CCNC1=NCCn2c1cc1cc(OC)ccc12	Pf growth 96h inconclusive, HCV inh 6.31µM (no result: Pf growth 48h)
CCOC(=O)N1CCN(C(=O)c2c(Cl)cnn2C)CC1	none
Cc1cc(NC(=S)N(CCCN2CCN(C)CC2)Cc2ccco2)ccc1Cl	Pf growth 48h inconclusive, HCV inh inconclusive
Nc1cc(=O)[nH]c(SCC(=O)N2CCCC2)n1	none (no result: NS1 inh, Pf growth 96h, Pf growth 48h)
C=C1C(C(=O)Nc2ccccc2)C1C(=O)Nc1ccccc1 (configuration not stated)	none
O=C1/C(=C\c2ccncc2)N2CCC1CC2	none
N#CC1(NC(=O)CN2C(=O)NC3(CCCCCC3)C2=O)CCCCC1	none (no result: NS1 inh)
CCC(/C=C1\Sc2ccc(OC)cc2N1CC)=C\c1sc2ccc(OC)cc2[n+]1CCCS(=O)(=O)[O-]	Pf growth 96h inconclusive, AMA1-RON2 inh inconclusive, Pf growth 48h inconclusive, HCV inh inconclusive (no result: NS1 inh)
COC(=O)c1sccc1NC(=O)Nc1ccc(F)cc1F	Pf growth 96h 12µM
Cc1cccc(N(CC(=O)NC(C)C)C(=O)CCC(=O)Nc2nccs2)c1	Pf growth 96h inconclusive, Pf growth 48h 9.28µM
Cc1[nH]c(C)c(S(=O)(=O)N2CCN(c3ccccc3F)CC2)c1C(=O)N1CCCC1	none
FC(F)(F)c1cnc(C(c2ccccn2)c2ncn[nH]2)c(Cl)c1 (configuration not stated)	Pf growth 96h inconclusive, Pf growth 48h 12µM (no result: NS1 inh)
Cc1cc(C)c2nc(SCC(=O)N3CC(=O)Nc4ccccc43)c(C#N)cc2c1	Pf growth 96h inconclusive, Pf growth 48h 13µM, HCV inh 7.9µM
CCOC(=O)C1C(C)=C(Nc2ccc(OC)cc2)C(=O)N1c1ccc(OC)cc1 (configuration not stated)	none
Cc1nn2c(N)c(C#N)cnc2c1-c1ccc(Cl)cc1	none (no result: Pf growth 48h)
COc1ccccc1-c1cc(N)n(S(=O)(=O)c2cccc3nsnc23)n1	Pf growth 48h inconclusive, HCV inh inconclusive
Cc1cc(C(F)F)n2nc(C(=O)Nc3sc4c(c3C#N)CCC(C)C4)nc2n1 (configuration not stated)	none
COc1ccccc1/C=C/c1nc2ccc(OC(C)=O)cc2c(=O)o1	Pf growth 96h 1.7µM
COc1ccc(Oc2coc3cc(OC(=O)/C=C/c4ccc(F)cc4)ccc3c2=O)cc1	Pf growth 96h 4.1µM, Pf growth 48h inconclusive
Oc1ccc2ccccc2c1C=Nc1ccccc1-c1nc2ccccc2[nH]1	Pf growth 96h inconclusive, HCV inh 11.2µM (no result: Pf growth 48h)
Cc1cccc(C)c1-n1c(SCC(=O)N2CC(=O)Nc3ccccc32)nc2ccccc2c1=O	NS1 inh inconclusive, Pf growth 48h 13µM, HCV inh inconclusive
CC(SCc1ccccc1)C(=O)Nc1ccc(F)cc1 (configuration not stated)	Pf growth 96h inconclusive, Pf growth 48h inconclusive (no result: NS1 inh)
CCOC(=O)C1CCCN(C(=O)c2cc(COc3ccc(C)nc3)on2)C1 (configuration not stated)	HCV inh 8.91µM
CCN(CC)S(=O)(=O)c1ccc(Cl)c(NC(=O)COC(=O)c2ccc(O)cc2)c1	Pf growth 96h 4.7µM, Pf growth 48h inconclusive, HCV inh inconclusive (no result: NS1 inh)
O=C(Nc1ccccc1Cl)C1CCCN(S(=O)(=O)c2cccc3cccnc23)C1 (configuration not stated)	Pf growth 48h inconclusive
COC(=O)c1sccc1NC(=O)c1ccccc1	Pf growth 48h inconclusive (no result: NS1 inh)
CC(C)CC(=O)Nc1ccc(Nc2ccccc2)cc1	HCV inh 2.82µM
Cc1cc(C)c2nc(SCC(=O)Nc3ccccc3N3CCOCC3)c(C#N)cc2c1	HCV inh inconclusive (no result: NS1 inh, Pf growth 96h, SARS PLpro yeast, Pf growth 48h)
CC(=O)c1ccc(NC(=O)CCS(=O)(=O)c2ccc3c(c2)n(C)c(=O)c(=O)n3C)cc1	NS1 inh inconclusive, Pf growth 96h 9.3µM
CCc1ccc([C@@H]2CC=C(C(=O)O)[C@H](c3ccccc3F)N2S(=O)(=O)c2ccc(C)cc2)cc1	none (no result: NS1 inh)
COc1ccccc1N1CCN(C(=O)CSc2ccc3c(C)cc(C)nc3n2)CC1	Pf growth 48h 10µM, HCV inh inconclusive
O=C(COC(=O)c1cncc(Br)c1)NCC12CC3CC(CC(C3)C1)C2	none (no result: NS1 inh)
O=C(COC(=O)Cn1[nH]c(=O)c2ccccc2c1=O)NNC(=O)c1ccccc1	none (no result: NS1 inh)
CCn1nc(C)c(CN2CCC(n3nccc3NC(=O)c3ccc4c(c3)OCO4)CC2)c1C	none
O=C(CSc1nnc(-c2c[nH]c3ccccc23)o1)N(Cc1ccccc1)c1ccc(F)cc1	Pf growth 96h inconclusive, Pf growth 48h 7.4µM, HCV inh inconclusive
N#Cc1nc(-c2ccc(F)cc2)oc1NCCCn1ccnc1	none (no result: NS1 inh, AMA1-RON2 inh, HCV inh)
COc1cc(C(=O)NCc2nnc(SCC(=O)Nc3cccc(C(F)(F)F)c3)o2)cc(OC)c1OC	Pf growth 96h inconclusive
Cn1ccc(C(=O)OCC(=O)Nc2cccc(Cl)c2)n1	Pf growth 96h inconclusive
Fc1ccc(-c2c[nH]c(=S)n2Cc2ccccc2)cc1	Pf growth 96h inconclusive, Pf growth 48h 10.4µM (no result: NS1 inh)
CC1CCCCN1C(=O)N[C@@H](Cc1ccccc1)C(=O)O (some centres not stated)	none (no result: HCV inh)
COC(=O)c1cc2c(ccn2-c2ccc(F)cc2)n1CC(=O)N1CCN(C(=O)c2ccco2)CC1	Pf growth 48h inconclusive
CN(C)S(=O)(=O)c1ccc(-c2csc(N/N=C/c3ccc(O)cc3)n2)cc1	Pf growth 96h 0.066µM, Pf growth 48h 0.33µM, HCV inh 10µM
CCCOc1ccc(-c2nc(C#N)c(NCCCn3ccnc3)o2)cc1	Pf growth 96h 7.4µM, Pf growth 48h 10µM, HCV inh inconclusive
O=C1CN(C(=O)CSc2nc(-c3ccc(Cl)cc3)cs2)c2ccccc2N1	Pf growth 96h inconclusive, Pf growth 48h inconclusive, HCV inh 14µM
CCOc1ccc(CCNC(=O)C2CCC(=O)N2CCc2ccccc2)cc1OCC (configuration not stated)	Pf growth 96h 13µM, HCV inh inconclusive (no result: Pf growth 48h)
COc1cccc(C(=O)c2c(C)c(CCC#N)n3ccccc23)c1OC	none
